# Source: PubChem BioAssay AID485281 (National Center for Advancing Translational Sciences (NCATS), 2010)
# Among all 350,000 compounds or so, about 260 (0.074%) were called active. Not shown: some 8% with an inconclusive outcome. Shown is part of a subset that was picked to be rich in actives. Values without a mark were called inactive. Calls follow the shape of the dose curve; as a rule, active = well fitted inhibition curve with a large enough effect; inconclusive = small, poorly fitted or top-dose-only effect; inactive = no such curve, though single readings can be large or run the other way.
# Target: Ferritin light chain (Equus caballus) (UniProt P02791)
# Sequence (P02791 2-175 limits assumed): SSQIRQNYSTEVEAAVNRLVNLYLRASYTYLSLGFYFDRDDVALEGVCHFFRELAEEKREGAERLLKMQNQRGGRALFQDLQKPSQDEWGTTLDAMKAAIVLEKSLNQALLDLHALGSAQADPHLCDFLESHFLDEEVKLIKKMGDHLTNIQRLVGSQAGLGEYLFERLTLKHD
# Experiment: qHTS Assay for Identification of Novel General Anesthetics; also: nearly all actives have a fitted effect of over 20% in size
# Settings: apoferritin/1-aminoanthracene competitive binding, fluorescence; series mostly up to 77.5 µM; activity change, negative = displacement: at the top concentration
# Source text: Source: NIH Chemical Genomics Center [NCGC]
# Assay Submitter: Roderic Eckenhoff, University of Pennsylvania
# Screening Center PI: Christopher P. Austin, NIH
# Probe Development: NIH Chemical Genomics Center [NCGC]
# Anesthetic development has remained a largely empirical process. There are growing concerns about the cognitive effects of known general anesthetics and acceleration of the onset of neurodegenerative disease. The compounds' toxicity and multiple specific binding targets in the mammalian brain [4] has made them less attractive as drug leads. In this assay, a GABAergic mimetic model system, apoferritin and a profluorescent 1-aminoanthracene ligand (1-AMA), was used to construct a competitive binding assay for identification of novel general anesthetics. The assay was validated for 1-AMA using other known anesthetics, such as isoflurane (CID:3763) and propofol (CID: 4943), [6].
# [1] S.L. Bianchi, T. Tran, C. Liu, S. Lin, Y. Li, J.M. Keller, R.G. Eckenhoff, and M.F. Eckenhoff, Brain and behavior changes in 12-month-old Tg2576 and nontransgenic mice exposed to anesthetics. Neurobiol Aging 29 (2008) 1002-10.
# [2] Z. Xie, Y. Dong, U. Maeda, R.D. Moir, W. Xia, D.J. Culley, G. Crosby, and R.E. Tanzi, The inhalation anesthetic isoflurane induces a vicious cycle of apoptosis and amyloid beta-protein accumulation. J Neurosci 27 (2007) 1247-54.
# [3] P. Honegger, and J.M. Matthieu, Selective toxicity of the general anesthetic propofol for GABAergic neurons in rat brain cell cultures.
# [4] M.F. Eckenhoff, K. Chan, and R.G. Eckenhoff, Multiple specific binding targets for inhaled anesthetics in the mammalian brain. J Pharmacol Exp Ther 300 (2002) 172-9.
# [5] C.A. Butts, J. Xi, G. Brannigan, A.A. Saad, S.P. Venkatachalan, R.A. Pearce, M.L. Klein, R.G. Eckenhoff, and I.J. Dmochowski, Identification of a fluorescent general anesthetic, 1-aminoanthracene. Proc Natl Acad Sci U S A 106 (2009) 6501-6.
# [6] W.A. Lea, J. Xi, A. Jadhav, L. Lu, C.P. Austin, A. Simeonov, and R.G. Eckenhoff, A high-throughput approach for identification of novel general anesthetics. PLoS One 4 (2009) e7150.
# Three uL of reagents (free 1-AMA (50% saturated solution of 1-aminoanthracene
# in PBS) in columns 3, 4 as negative control and 1-AMA/apoferritin mixture (10 uM horse-spleen apoferritin in 50% saturated 1-aminoanthracene in PBS) in columns 1, 2, 5-48) was dispensed into 1536-well Greiner black assay plates. Compounds (23 nL) were transferred via Kalypsys pintool equipped with 1,536-pin array (10 nL slotted pins, V&P Scientific, San Diego, CA). Titration of the positive control, propofol, were delivered via pin transfer from separate control plates to the 2nd column of each assay plate. The starting concentration of the control, dissolved in DMSO, was at 160 mM, followed by two-fold dilution points in duplicate, for a total of 16 concentrations. The plates were incubated for 10 min at room temperature, and then read on an EnVision HTS multilabel reader (Perkin-Elmer, Waltham, MA) (end point read, 3 min/plate) using Fura2 BFP excitation filter (380 nm, bandwidth 10 nm) and fluorescein emission filter (535 nm, bandwidth 25 nm) set. A LANCE/DELFIA dichroic mirror with a cutoff wavelength at 400 nm was used to maximize signal accuracy and strength. Vehicle-only plates, with DMSO being pin-transferred to the entire column 5-48 compound area, were inserted uniformly at the beginning and the end of each library in order to monitor for and record any shifts in the background. Activity was computed as the normalized fluorescence response relative to free 1-AMA and 1-AMA/apoferritin complex values. Concentration-effect relationships were derived by using curve fitting algorithms developed in-house (http://ncgc.nih.gov/pub/openhts/). A four parameter Hill equation was fitted to the concentration-response data by minimizing the residual error between the modeled and observed responses.
# % is scaled to controls: 0 for no effect and ±100 for the full control effect; potency is read from the fitted curve at half-maximal effect.
Structure (SMILES),"activity change, negative = displacement",Potency
CCc1ccccc1OCCSc1nc(-c2cccs2)nc2cc(=O)[nH]n12,-9.64%,–
COc1ccc(CCN2C(=O)N(c3cccc(OC)c3)C(=O)C2CC(=O)Nc2ccccc2)cc1 (configuration not stated),85.6%,–
CCCSc1nsc(N)n1,-16.3%,–
CC1=C(C(=O)OCC2CCCCC2)C(c2c(F)cccc2Cl)CC(=O)N1 (configuration not stated),-17.3%,–
CN1CCN(c2oc(-c3ccc(COc4ccc(Cl)cc4)o3)nc2C#N)CC1,-7.72%,–
O=C(Nc1ccc(Br)cc1)c1ccc(Br)c(S(=O)(=O)NCc2ccccc2)c1,-4.58%,–
CCCn1c2ccccc2c2cnn(CC(=O)NCC3CCN(Cc4ccc(C)cc4)CC3)c(=O)c21,2.12%,–
O=C(Cn1nc(C(F)(F)F)c2c1CCCC2)Nc1ccc(Cl)cc1,-13.6%,–
CC(C)c1ccc(NC(=O)C2CCN(c3nc(-c4ccc(C(C)C)cc4)no3)CC2)cc1,40.1%,–
COc1ccc(-c2onc(C)c2C)cc1S(=O)(=O)NCCc1ccccc1,-9.42%,–
Cc1cc(C(=O)Nc2cccc(C(F)(F)F)c2)c2c(C)nn(-c3cccc(F)c3)c2n1,52.9%,–
CCC1CN(S(=O)(=O)c2cc(-c3cc(C)no3)ccc2C)c2cc(C)ccc2O1 (configuration not stated),53.1%,–
Cc1cccc(N2CCN(C3=C(c4ccccc4)C(=O)c4ccccc43)CC2)c1C,6.14%,–
CCOc1cccc2c1N[C@@H](c1ccc(C(=O)O)cc1)[C@H]1CC=C[C@@H]21,-3.52%,–
CC(=O)c1ccc(NC(=O)CSc2c(C(C)C)cnc3c2c(=O)n(C)c(=O)n3C)cc1,-11.9%,–
CC(C)(C)OC(=O)N1CCC(c2c(C(=O)NCCc3ccsc3)cnn2-c2ccc(F)cc2F)CC1,-21.7%,–
Cc1cccc(OCC(=O)Nc2ccccc2F)c1,-10.1%,–
COc1ccc2c(c1)CCc1c(C(=O)Nc3cc(C)ccc3O)noc1-2,-8.63%,–
CCN(CC)c1ccc(NS(=O)(=O)c2cc(-c3cc(C)no3)ccc2C)c(C)c1,-16.1%,–

Structure (SMILES),"activity change, negative = displacement",Potency
CCOc1cc(-c2nnc(SCC(=O)NC3CCCCC3)nc2-c2ccc(OC)c(OCC)c2)ccc1OC,3.53%,–
COc1ccc2ncc3c(-c4ccc(C)c(C)c4)nn(CC(=O)NC4CCCC4)c3c2c1,-5.23%,–
CN1C(=O)c2ccccc2Sc2ccc(NC(=O)Cc3ccc(Cl)cc3)cc21,-9.63%,–
CCOc1ccc(OCC)c(NC(=O)CN(c2ccc(C)cc2)S(=O)(=O)c2c(C)n[nH]c2C)c1,-11.5%,–
CCOCCCn1c(SCC(=O)Nc2ccc(CC)cc2)nc2ccccc2c1=O,-9.21%,–
O=C(NCC(c1ccc2c(c1)OCO2)N1CCN(c2ccccc2)CC1)C(=O)Nc1ccccc1F (configuration not stated),-2.09%,–
O=C(Cn1cc(SCc2cccc(Cl)c2)c2ccccc21)N1CCCCC1,38.8%,–
COc1ccc(CCn2cc3c(c2-c2ccc(Br)cc2)c(=O)n(C)c(=O)n3C)cc1OC,0.216%,–
CCOc1ccc(C(NC(=O)c2cc(OC)c(OC)c(OC)c2)c2cc(Cl)c3cccnc3c2O)cc1 (configuration not stated),-4.02%,–
COc1ccccc1CNC(=O)CCn1c(=O)c2ccccc2n(CC(=O)Nc2cccc(Cl)c2)c1=O,-10.4%,–
COc1cccc(C(c2c(O)cc(C)n(Cc3ccco3)c2=O)N2CCN(c3ccccc3)CC2)c1 (configuration not stated),55.7%,–
O=S(=O)(NCCc1nnc2ccc(SCc3ccc(Cl)cc3Cl)nn12)c1ccccc1,–,17.8 µM (active)
CCOc1ccc(CN2CCNC(=O)C2CC(=O)NCCCC2CCCC2)cc1 (configuration not stated),–,31.6 µM (active)
COc1ccc2[nH]c3c(c2c1)CCN(C(=O)CCC1CCCC1)C3c1ccc(F)cc1 (configuration not stated),–,inactive
CC(C)S(=O)(=O)c1oc(-c2ccc(F)cc2)nc1S(=O)(=O)c1ccc(F)cc1,-17%,–
Nc1nonc1C(=O)NCCc1ccccc1,–,17.8 µM (active)
CN(C)CCCn1c(-c2ccc(Cl)cc2)csc1=Nc1ccccc1,9.73%,–
C=CC(=O)c1ccc2ccccc2c1,–,17.8 µM (active)
CCOC(=O)c1scc(-c2ccccc2)c1S(=O)(=O)Nc1ccccc1F,57.3%,–

Structure (SMILES),"activity change, negative = displacement",Potency
COc1ccc(OC)c(NC(=O)/C=C/c2ccc(C)o2)c1,-9.12%,–
COc1ccc(CC(=O)NCCc2sc3nc(-c4ccc(OC)cc4)nn3c2C)cc1,4.35%,–
Cc1c(Cl)cccc1NC(=O)Cn1cc(C(=O)c2cccs2)c2ccccc21,-3.85%,–
O=C(Nc1ccccc1N1CCCC1)c1ccc2ccccc2c1,-13.8%,–
O=c1c(/C=N/O)coc2ccc(Cl)cc12,-1.41%,–
O=C(c1ccc(Br)cc1)N(Cc1cccs1)c1ccc(F)cc1,8.94%,–
Cc1cccc(C(=O)Nc2ccc(-c3nc4ccccc4s3)c(C)c2)c1,-9.88%,–
COc1ccc(-c2nc3nc(C)cc(C)n3c2Nc2c(C)cccc2C)cc1,275%,–
COCCNS(=O)(=O)c1cc(-c2nn3c(C)nnc3c3ccccc23)ccc1C,-12.8%,–
COc1ccc(-n2ccnc(NCCc3ccc(Cl)cc3)c2=O)cc1OC,-7.82%,–
CCc1ccc(NC(=O)c2sc3nc4c(cc3c2N)CN(CC)CC4)cc1,-8.24%,–
COC(=O)c1ccc(NC(=O)CCc2c(C)nn(-c3ccc(N4CCCC4)nn3)c2C)cc1,-7.89%,–
COc1ccc(N2CCN(S(=O)(=O)c3ccc(-c4coc(C)n4)cc3)CC2)cc1,-0.187%,–
COc1ccc(C(=O)Nc2ccc(-n3nncc3-c3ccccc3)cc2)cc1OC,-2.67%,–
CC(C)c1ccc(NC(=O)Cn2c3ncccc3c(=O)n2-c2ccccc2)cc1,2.35%,–
COc1cc(OC)c(C(=O)N2CCCC2)cc1OC,-10.8%,–
COc1cc2c(cc1OC)C(COc1ccc(F)cc1)N(C(=O)c1ccccc1F)CC2 (configuration not stated),-10%,–
Cc1cc(=O)n(CC(=O)Nc2cccc([N+](=O)[O-])c2)c(-n2nc(C)cc2C)n1,-3.5%,–
COc1ccc(CNC(=O)CSCc2nc(-c3ccccc3F)oc2C)cc1,-12.4%,–
